In the library only some 21% were active in any assay of this set; here they are far more common.
DRD3 antagonist – qHTS of D3 Dopamine Receptor Antagonist: qHTS | max response, negative = inhibition, % | hit rate 2.5% among 360,000 | AID 652054, 2013 | D3R cells, DiscoveRx beta-arrestin luminescence, antagonist mode; active compounds read low | D(3) dopamine receptor (Homo sapiens), P35462; in the data active = max response below about -50%; inconclusive = no clear call, values can overlap the other calls
Target sequence (P35462 whole entry, looked up): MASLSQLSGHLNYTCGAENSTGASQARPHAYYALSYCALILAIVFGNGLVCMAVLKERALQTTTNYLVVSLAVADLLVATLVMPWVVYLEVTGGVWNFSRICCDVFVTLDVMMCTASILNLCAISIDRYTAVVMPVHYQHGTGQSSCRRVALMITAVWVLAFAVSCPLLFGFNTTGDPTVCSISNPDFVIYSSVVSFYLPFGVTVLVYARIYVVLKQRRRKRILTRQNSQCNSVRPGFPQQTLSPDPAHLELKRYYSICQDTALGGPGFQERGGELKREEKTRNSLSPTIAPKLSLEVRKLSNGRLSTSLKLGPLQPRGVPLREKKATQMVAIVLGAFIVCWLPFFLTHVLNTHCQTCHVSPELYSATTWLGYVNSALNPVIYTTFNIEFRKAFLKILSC
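Cells plated overnight at 1500 cells/well, then exposed to library compounds with dopamine controls for 90 minutes at 37 degrees C. DiscoveRx reagent added for 30–60 minutes at room temperature; luminescence read, quantitative HTS format.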
DT40 TDP1 no CPT – qHTS for Inhibitors of human tyrosyl-DNA phosphodiesterase 1 (TDP1): qHTS in cells in absence of CPT; DT40 Tdp1-/- hTDP1 cells, no CPT, ATP luminescence, 48 h; Potency, µM (titrated, usually from 46.2 µM), hits mostly inhibitors; hit rate 15% among 420,000; AID 686978, 2013; note: nearly all actives have a fitted effect of over 55% in size
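DT40 Tdp1-/-;hTDP1 cells, no CPT (DMSO vehicle only), 400 cells/well; compounds pin-transferred; ≥48 hr, 37 °C; CellTiter-Glo 30 min RT dark, luminescence read.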
DRD3 agonist – qHTS of D3 Dopamine Receptor Agonist: qHTS; max activation, %; hit rate 0.58% among 410,000; AID 652048, 2013; D(3) dopamine receptor (Homo sapiens), P35462; D3R DiscoveRx beta-arrestin cells, luminescence, 90 min; in the data active = max activation above about 30%
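Cells at 1500/well, incubated overnight, then treated with pinned compounds (dopamine as control) for 90 min at 37 degrees C. DiscoveRx reagent added for 30 - 60 minutes at room temperature; luminescence read.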
TDP1 cell CPT – qHTS for Inhibitors of human tyrosyl-DNA phosphodiesterase 1 (TDP1): qHTS in cells in presence of CPT; hit rate 12% among 420,000; chicken DT40 Tdp1-/-;hTDP1 cells + 20 nM CPT, ATP luminescence, 48 h; AID 686979, 2013; Potency, µM (top dose mostly 46.2 µM), hits mostly inhibitors; note: nearly all actives have a fitted effect of over 55% in size
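Chicken DT40 Tdp1-/- cells stably complemented with human TDP1 were seeded at 400 cells/well in medium containing 20 nM camptothecin, exposed to pin-transferred compounds, and grown at 37 °C for at least 48 hr. Viability was read as ATP luminescence.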
IL1B secr inh – qHTS for Inhibitors of Inflammasome Signaling: IL-1-beta AlphaLISA Primary Screen; activity change, % at 57.5 µM; hit rate 4.7% among 360,000; AID 743279, 2014; THP-1 LPS/ATP IL-1B secretion, AlphaLISA, 16 h; active compounds read low; in the data active = activity change below about -50%; inconclusive = mostly about -30% to -49%
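Secreted IL-1B measured by AlphaLISA bead assay after 16 h compound exposure of THP-1 cells; compounds (final up to 57.5 uM) added 1 h before LPS (250 ng/mL) and ATP (1.25 mM) stimulation; lower signal means less secretion.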
ClpP mod – qHTS Assay for Activators of ClpP; Potency, µM (titrated, usually from 57.5 µM); hit rate 1.9% among 340,000; purified B. subtilis ClpP, FRET peptide cleavage, 20 min; AID 651965, 2013; active = well fitted falling curve with a large enough effect; inconclusive = small, poorly fitted or top-dose-only effect; inactive = no such curve, though single readings can be large or run the other way; note: the source files actives as falling curves though it sought activators and does not explain the sign; nearly all actives have a fitted effect of over 65% in size
Target sequence (P80244 whole entry, looked up): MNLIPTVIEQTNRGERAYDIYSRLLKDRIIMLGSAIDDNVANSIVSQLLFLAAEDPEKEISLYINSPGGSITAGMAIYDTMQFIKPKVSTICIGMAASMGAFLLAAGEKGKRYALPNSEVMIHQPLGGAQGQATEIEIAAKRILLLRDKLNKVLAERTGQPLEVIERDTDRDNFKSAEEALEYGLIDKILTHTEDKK
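FRET quenching reversal measured ClpP activation: 10 microg/mL B. subtilis ClpP at pH 8 with the FRET-FV decapeptide, read at 430 nm after 320 nm excitation. The 20-min minus 0-min signal was scaled between DMSO/no-enzyme wells and ADEP (5.8 microM final).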
Of the large screens only hits and unclear results are named; the others gave an inactive call. Unless noted, calls come from the whole dose curve; as a rule, active = well fitted inhibition curve with a large enough effect; inconclusive = small, poorly fitted or top-dose-only effect; inactive = flat fitted curve, though single readings scatter.

Cc1ccccc1OCC(=O)OCc1cc(=O)n2ccsc2n1	DT40 TDP1 no CPT inconclusive (no result: DRD3 antagonist, IL1B secr inh)
Cc1cc(Cl)ccc1NC(=O)CN1C(=O)COc2ccc(S(=O)(=O)Nc3ccccc3)cc21	DT40 TDP1 no CPT inconclusive, TDP1 cell CPT inconclusive (no result: DRD3 antagonist, IL1B secr inh)
CN(CC(=O)NCc1ccccc1)S(=O)(=O)c1ccc2c(c1)CCC(=O)N2	none
CC(=O)Nc1sc(C)c(C)c1C(=O)OCC(=O)N(CC(C)C)c1c(N)n(Cc2ccccc2)c(=O)[nH]c1=O	DT40 TDP1 no CPT 5.8µM, TDP1 cell CPT 23µM (no result: ClpP mod)
Cc1ccc(C(=O)CCC(=O)N2CCN(c3ccc(F)cc3)CC2)cc1	DT40 TDP1 no CPT inconclusive, TDP1 cell CPT inconclusive
CC(C)C(N)C(=O)NC(Cc1c[nH]c2ccccc12)C(=O)O (stereo not drawn)	none (no result: DRD3 antagonist, DRD3 agonist, IL1B secr inh, ClpP mod)
C[C@]12c3[nH]c4ccc(Cl)cc4c3CCN1C(=O)[C@@H](CC(=O)NCc1cccc(C(F)(F)F)c1)C[C@@H]2C(=O)N1CCOCC1	DT40 TDP1 no CPT inconclusive, TDP1 cell CPT inconclusive, IL1B secr inh -56
Cc1csc(=O)n1CCC(=O)OCC(=O)N(CC(C)C)c1c(N)n(Cc2ccccc2)c(=O)[nH]c1=O	none
FC(F)(F)c1ccccc1-c1cc(NCCN2CCOCC2)ncn1	none (no result: DRD3 antagonist, DRD3 agonist, IL1B secr inh, ClpP mod)
CCc1nnc(NC(=O)CCC(=O)NC2CC2)s1	none
Cc1cc2cc(CN(Cc3cccs3)C(=S)NCC3CCCO3)c(=O)[nH]c2cc1C (stereo not drawn)	DT40 TDP1 no CPT inconclusive, TDP1 cell CPT inconclusive, IL1B secr inh -66
Cc1cccc(NC(=O)c2ccc(Cn3cc(C(F)(F)F)ccc3=O)cc2)c1	none
COc1ccc(-c2c(C#N)c(SCC(=O)Nc3ccccc3C)nc(C)c2C(=O)Nc2ccc(Cl)cc2)cc1	none (no result: DRD3 antagonist, IL1B secr inh)
COC(=O)CSc1nnc(-c2ccc(S(=O)(=O)N3CCCC3)cc2)o1	IL1B secr inh -52 (no result: ClpP mod)
CC(C)C(CO)N1CCN(Cc2ccccc2)CCC1=O (stereo not drawn)	none
S=C1SCN(Cc2ccccn2)CN1Cc1ccco1	DRD3 antagonist -62, DT40 TDP1 no CPT 5.8µM, TDP1 cell CPT 6.5µM
CCOC(=O)N1CCC(NC(=O)c2cc(C)c3c(C)nn(-c4ccccc4)c3n2)CC1	DRD3 agonist 46
CCC(c1nc2ccccc2[nH]1)N(Cc1cccnc1)C(=O)c1cc(-c2ccccc2)on1 (stereo not drawn)	DT40 TDP1 no CPT 18µM, TDP1 cell CPT inconclusive
O=S(=O)(NCC(c1ccc2c(c1)OCO2)N1CCOCC1)c1ccc(Br)cc1 (stereo not drawn)	DT40 TDP1 no CPT 21µM, TDP1 cell CPT 16µM (no result: ClpP mod)
Cc1cc(C)cc(N(C(=O)CNS(=O)(=O)c2ccccc2)C(C(=O)NCc2ccccc2)c2ccc(C)o2)c1 (stereo not drawn)	none
Fc1ccccc1N1CCN(CCCc2ccccc2)CC1	DRD3 antagonist -92 (no result: ClpP mod)
NC(=O)c1ccc(NS(=O)(=O)c2ccc(S(=O)(=O)N3CCCC3)cc2)cc1	none
COc1ccc(C(=O)CC(=O)Nc2ccc([N+](=O)[O-])cc2)cc1	DT40 TDP1 no CPT inconclusive, TDP1 cell CPT 16µM, IL1B secr inh inconclusive
COc1cccc(C(=O)Nc2ccccc2)c1	none
O=C(c1cc(COc2cccc3cccnc23)on1)N1CCC[C@H]1CO	IL1B secr inh -64
CCc1ccccc1NC(=O)CC(c1ccc(F)cc1)N1Cc2ccccc2C1=O (stereo not drawn)	DT40 TDP1 no CPT 23µM, TDP1 cell CPT 23µM (no result: DRD3 antagonist, IL1B secr inh)
O=C(NCCc1ccccc1)c1cc(-c2ccco2)on1	DT40 TDP1 no CPT inconclusive, TDP1 cell CPT 6.3µM
CCC1(c2ccccc2)NC(=O)N(CC(=O)Nc2cc(S(=O)(=O)N3CCCCC3)ccc2OC(C)C)C1=O (stereo not drawn)	DT40 TDP1 no CPT inconclusive, TDP1 cell CPT 23µM, IL1B secr inh inconclusive (no result: ClpP mod)
CCCc1cc(C(=O)N/N=C/c2ccc(C)o2)c2ccccc2n1	DT40 TDP1 no CPT inconclusive, TDP1 cell CPT inconclusive
O=C(CSc1nc2cc(Cl)ccc2s1)N1CCCc2ccccc21	DT40 TDP1 no CPT 14.1µM, TDP1 cell CPT inconclusive
CC(C)CN(C(=O)c1ccc([N+](=O)[O-])s1)c1c(N)n(Cc2ccccc2)c(=O)[nH]c1=O	DT40 TDP1 no CPT inconclusive, TDP1 cell CPT inconclusive
NCCCC[C@H]1CN=C(N)N1CC1CCCCC1	none
CC(C)(C)OC(=O)N1CCC(CC2CC(c3ccccc3)=NO2)(C(=O)NCc2ccccc2)CC1 (stereo not drawn)	DT40 TDP1 no CPT inconclusive, TDP1 cell CPT inconclusive
CCOc1ccccc1-c1noc(CSc2nnc(-c3ccncc3)n2-c2ccc(F)cc2)n1	DT40 TDP1 no CPT 16µM (no result: DRD3 antagonist, IL1B secr inh)
COc1cccc(Nc2nc(C(N)Cc3ccc(C(F)(F)F)cc3)cs2)n1 (stereo not drawn)	DT40 TDP1 no CPT 12µM, TDP1 cell CPT 9.2µM, IL1B secr inh inconclusive
CSCCC(NC(=O)c1cccc([N+](=O)[O-])c1)C(=O)O (stereo not drawn)	DRD3 antagonist inconclusive, ClpP mod 25.1µM
COc1ccc(OC)c(N(CC(=O)NC2CCCC2)S(=O)(=O)c2ccc(OC)c(OC)c2)c1	DT40 TDP1 no CPT 15µM, TDP1 cell CPT 15µM
Cc1ccc2nc(N(CCCN(C)C)C(=O)c3ccc4ncsc4c3)sc2c1	DT40 TDP1 no CPT inconclusive, TDP1 cell CPT 16µM
CCn1c(C)cc(C(=O)CSc2nnc(-c3ccco3)o2)c1C	IL1B secr inh inconclusive
CCOc1cc(C(=O)O)cc(Cl)c1OCC#N	none
OCCNc1ncnc2c1ncn2[C@H]1CN(Cc2ccc3c(c2)OCO3)C[C@@H](CO)O1	none

Source: PubChem BioAssay
